Out of some 190,000 compounds screened, about 3,500 (1.8%) were called active.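 How the source made its calls: active means inhibition above a set limit, 3 SD over mean compound inhibition (cut at about 8.4% in these data); inactive means the rest.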 Shown is part of a subset that was picked to be rich in actives.
Assay: RAM signaling blockers in budding yeast – dse1pr::URA3 reporter, 5-FOA selection, primary screen (AID 868);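 further: 0% = DMSO-only wells with no growth and 100% = 10 µM 1-NA-PP1 full growth; inhibition rescues growth on 5-FOA so higher OD means more RAM inhibition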
Conditions: S. cerevisiae dse1pr::URA3 reporter, 5-FOA growth OD615, 2 d; at 50 µM; stronger effect = higher value; analog-sensitive cbk1-as2 kinase mutant strain

inhibition, active:
CN1C(=O)/C(=C\c2cc(Br)cs2)c2ccccc21 8.8%, COc1ccc(/C=C/C(=O)c2ccc(OC)cc2O)cc1 8.82%, Cc1nn(-c2ccccc2)c(Cl)c1/C=C/C(=O)c1ccc(O)cc1 8.5%, COc1ccc(OC)c(-n2c(=S)[nH]c3cc(C(=O)N4CCCCC4)ccc3c2=O)c1 8.46%, COc1cccc(NS(=O)(=O)c2ccc3[nH]cc(C(=O)NCCCOC(C)C)c(=O)c3c2)c1 9.49%, COc1ccc(/C(C)=N/Nc2cc(C(F)(F)F)ccc2Cl)c(OC)c1 13.5%, CCNC(=S)N(CCc1c(C)[nH]c2ccc(C)cc12)Cc1ccco1 9.53%, COc1ccc(N2CCN(C(=O)/C(C#N)=C/c3ccccc3)CC2)cc1 8.69%, COc1ccc(C)cc1NC(=O)C(Sc1ccccc1)c1ccccc1 (stereo not given) 12%, COC(=O)c1sccc1NC(=O)c1csc2c1CCCC2 12%, O=C(CCN1C(=O)/C(=C/c2cccs2)SC1=S)NNC(=O)c1cccc(O)c1 9.69%

inhibition, inactive:
COc1ccc(C2CC(c3cccs3)=NN2c2ccc(F)cc2)cc1OC (stereo not given) 2.78%, Cc1cccc(C(=O)Nc2ccc3c(c2)C(=O)N(CC(C)C)C3=O)c1 3.29%, C/C=N/NC(=O)CCCC(=O)N/N=C/C 0.88%, CCOC(=O)c1c(NC(=O)CNC2CCCc3ccccc32)sc(C(N)=O)c1C (stereo not given) 3.87%, CC(=O)Nc1ccc(NC(=O)CSCc2cnn(-c3ccccc3)c2-n2cccc2)cc1 0.44%, CC(=O)N(CCCN(C)C)c1nc2ccc(C)cc2s1 3.5%, COc1ccc2c(CC(=O)Nc3nnc(C4CC4)s3)coc2c1 3.72%, COc1ccc(C(=O)Nc2ccc(S(=O)(=O)Nc3onc(C)c3C)cc2)cc1OC 2.49%, Cc1ccc(C2CC(=O)NC(SCC(=O)OCc3ccccc3)=C2C#N)o1 (stereo not given) 0.38%, O=C(COc1ccccc1)NCc1ccc2c(c1)OCO2 3.27%, C=CCn1c(CNC(=O)c2ccco2)nnc1SCC(=O)c1ccc(OC)cc1 -1.14%, Cc1ccccc1NS(=O)(=O)CCCCC(Cl)(Cl)Cl 1.86%, COc1cccc(-c2nc3cc(C)ccc3o2)c1 2.42%, COC(=O)Cn1c(=NC(=O)c2cc(OC)c(OC)c(OC)c2)sc2cc(OC)ccc21 5.03%, Cc1ccc(C(C)NC(=O)Cn2nc(C)c([N+](=O)[O-])c2C)cc1 (stereo not given) 0.13%, COc1ccc(-c2[nH]ncc2CN(C)Cc2cc(C)[nH]n2)c(F)c1 0.37%, Cc1ccc(N2CCN(C3=NC(=O)/C(=C\c4cccs4)S3)CC2)cc1 2.02%, CC(=O)Nc1ccc(SCC(=O)Nc2ccccc2Oc2ccccc2)cc1 1.01%, O=C(O)CCC(=O)N(Cc1ccco1)c1nc(-c2ccccc2)cs1 3.13%, O=C(COc1ccc(NC(=O)c2ccccc2[N+](=O)[O-])cc1)c1ccc(F)cc1 6.75%, CCN(CC)CCNC(=O)c1sc2ncn(CC(=O)Nc3ccc(C)c(Cl)c3)c(=O)c2c1C 0.37%, CCOC(=O)C1CCCN(C(=O)COc2ccc(N(C)S(=O)(=O)c3ccc(C)cc3)cc2)C1 (stereo not given) -0.86%, C=CCOC(=O)C1=C(C)N=C2SCCC(=O)N2C1/C=C/c1ccccc1OC (stereo not given) 1.62%, Cc1c(C(=O)NCCN2C(=O)S/C(=C\c3cccs3)C2=O)cccc1[N+](=O)[O-] 2.49%, COc1ccc(-n2cnc3cc(C(=O)NC4CCCC4)ccc32)cc1 -0.87%, COc1cc(/C=C/C(=O)OCC(=O)Nc2cccc(Oc3ccccc3)c2)ccc1O 7.29%, C/C(N)=C(/C#N)C(=O)COC(=O)c1cc(-c2ccccc2)nc2ccc(Br)cc12 3.84%, C=CCOc1c(CNn2cn[nH]c2=S)cccc1OC 0.75%, COc1ccc(C)cc1NC(=S)Nc1ccccc1SC 0.14%, Cn1c(-c2ccc(F)cc2)cnc1SCC(=O)NCc1ccco1 1.92%, O=C(CN1C(=O)CC(c2ccccc2)=Nc2ccccc21)NC1CCCCC1 0.45%, COc1cc(NC(=O)N2CCOCC2)cc(OC)c1 0.39%, CN1CCN(c2ccc(NC(=O)COc3ccc(Cl)cc3Cl)cc2)CC1 1.03%, O=C(O)c1n[nH]nc1-c1ccccc1 0.27%, Cc1ccc(SCC(=O)c2sc(-c3ccccc3)nc2C)cc1 2.13%, CC1CCCCC1NC(=O)COC(=O)Cc1ccc(Br)cc1 (stereo not given) 1.96%, O=C(NC(=S)Nc1ccc(S(=O)(=O)Nc2ncccn2)cc1)c1cccc(Br)c1 6.97%, Cc1cccc(Cn2c(SCCO)nc3c2c(=O)n(C)c(=O)n3C)c1 0.88%, CCOC(=O)C1CCN(CCC(=O)Nc2cccc(C)c2)CC1 0.78%, CCc1ccc(C(=O)OCC(=O)Nc2cccc(S(=O)(=O)NC3=NCCCCC3)c2)cc1 0.26%, CN(C)CCSc1nc(N)c2c3c(sc2n1)COC(C)(C)C3 0.35%, CC(C)(C)c1ccc(/C=C/C(=O)NC2CCS(=O)(=O)C2)cc1 (stereo not given) -1.15%, Cc1cc(C)c(C(N)=O)c(Cl)n1 -0.5%, CN1C(=O)/C(=C/C=C2\SCCN2C)OC1=S 2.52%, COc1cc(-c2nc(-c3ccncc3)no2)cc(OC)c1OC 1.83%, COc1ccc(OC)c(/C=C/C(=O)OCC(=O)Nc2ccc3c(c2)OCCO3)c1 7.42%, COc1ccc(C)cc1NC(=O)Nc1ccccc1SC 3.85%, CC(=O)NC1C(Oc2ccc(C=O)cc2)OC(COC(C)=O)C(OC(C)=O)C1OC(C)=O (stereo not given) 1.12%, O=C(OCC(=O)c1cccs1)C1=COCCO1 0.33%
